For 99 molecules, max response results are on record in PubChem BioAssay AID2314 (National Center for Advancing Translational Sciences (NCATS), 2010).

“And” between values parts separate entries of the source, which are not always exact repeats. Identical values can stand only once. The campaign covered roughly 300,000 compounds. About 37,000 (12%) were called active. Cut-off read from the data, not from the text of the source: active = max response mostly above about 13% (no sharp cut-off); inactive = mostly below about 14%. This excerpt belongs to a sample that is enriched for actives.

This test in a line: Cycloheximide Counterscreen for Small Molecule Inhibitors of Shiga Toxin. Note: read at 38.3 µM for the half of the compounds with a filed dose; 0% is about no effect. To be noted: cell reporter, cycloheximide protein synthesis inhibition counterscreen; hits give high values.
As for `CN(C)S(=O)(=O)c1cccc(C(=O)OCC(=O)N2CCCC2=O)c1`, the max response was -2.94% (inactive).

For `CC(C)(C)NC(=O)C(c1ccc(Cl)cc1)N(CCO)C(=O)c1snc(C(N)=O)c1N` (centres undefined), the max response was -3.49% (inactive). As for `CCOC(=O)c1oc2ccccc2c1NC(=O)c1cccs1`, the figure is -3.1% (inactive); as for `Cc1ccc(C(=O)c2ccc(N3CCN(C)CC3)c([N+](=O)[O-])c2)cc1`, 18.7% (active); as for `Cc1c(C(=O)Nc2cccc(Cl)c2)cn2c(nc3ccccc32)c1C#N`, -2.2% (inactive). As for `CCN1C(=O)/C(=C2/Sc3ccccc3N2CCCS(=O)(=O)O)SC1=S`, the figure is -1.1% (inactive) and 2.76% (inactive); as for `O=C(Nc1ccc2c(c1)C(=O)OC2)Nc1cccc2ccccc12`, 8.24% (inactive); as for `COc1ccc(CCN2CC(C(=O)NCCN3CCNC3=O)CCC2=O)cc1` (centres undefined), 7.2% (inactive). In the case of `CC(C)CC(=O)NC(=S)Nc1ccc(F)cc1F` it was 23.2% (active). On to `COc1ccc(NS(=O)(=O)c2ccc(N3CCOCC3)c(NC(=O)c3ccccc3Br)c2)cc1`, for which the max response is -1.16% (inactive). In the case of `NC(=O)C1CCN(C(=O)c2ccc3c(=O)n(Cc4cccc(Br)c4)c(=S)[nH]c3c2)CC1` it was -3.9% (inactive).

`COc1ccccc1NC(=S)N1CCN(c2ccc(F)cc2)CC1`: the max response was -1.91% (inactive). In the case of `O=C(Nc1ccc2c(c1)OCCO2)c1ccncc1` it was 33.1% (active). As for `CC(C)c1nnc(NC(=O)C2CC(=O)N(CCc3ccc(F)cc3)C2)s1` (centres undefined), the max response is -6.02% (inactive). For the molecule `O=C(Nc1ccc(S(=O)(=O)N2CCCCC2)cc1)C1CC(=O)N(c2ccc(F)cc2)C1` (centres undefined), the max response was -1.91% (inactive). Turning to `Cc1ccc(OC(=O)c2cc3ccccc3o2)cc1`, the max response was 13.6% (inactive). In the case of `O=C(Nn1c(SCc2ccc([N+](=O)[O-])cc2)nc2ccccc2c1=O)c1ccc(F)cc1` it was 116% (active); in that of `CCC1(CC)C(=O)C2=C3C1[C@H](C(=O)OC)C=C(C(=O)OC)C[C@H]3[C@H]1C(=O)N(Cc3ccccc3)C(=O)[C@H]1[C@H]2C` (some centres undefined), -3.02% (inactive). As to `O=S(=O)(Cc1nnnn1-c1ccccc1)c1ccccc1`, the max response is -0.262% (inactive). As for `Cc1ccc(-n2nc3cc(Cl)c(NC(=O)c4ccco4)cc3n2)cc1`, the max response is 45% (active). As for `CCNS(=O)(=O)c1ccc(NC(=O)Nc2cccc(OC)c2)cc1`, the figure is 10.4% (inactive). As for `CN1CCN(C(=O)C(=O)c2cn(CC(=O)N3CCCC3)c3ccccc23)CC1`, the max response was -2.55% (inactive).

Turning to `COc1ccc(C(=O)N2CCCN(C)CC2)c(OC)c1`, the max response is -2.16% (inactive). As for `Cc1ccc(CN2CCN(Cc3ccccc3-c3ccco3)CC2CCO)o1` (centres undefined), the figure is -2.94% (inactive). As for `CCOC(=O)c1cc(Sc2ccccc2N)cc(C(=O)OCC)n1`, the figure is -2.14% (inactive). As for `Cc1ccccc1-n1c(C)cc(/C=C2\NC(=O)NC2=O)c1C`, the figure is 52% (active); as for `O=C(c1ccc2c(c1)N(Cc1ccc(F)cc1)C(=O)c1ccccc1S2(=O)=O)N1CCN(c2ccccn2)CC1`, 0.32% (inactive). For the molecule `COC(=O)c1cccc(N(C(=O)CNC(=O)c2cccs2)C(C(=O)NCC2CCCO2)c2ccc(OC)c(OC)c2)c1` (centres undefined), the max response is -3.34% (inactive). As for `O=C(c1ccc(Cl)cc1)N1N=C(c2ccccn2)CC1(O)C(F)(F)F` (centres undefined), the figure is -0.573% (inactive); as for `Cc1ccc(C(NC(=O)N2CCCC2)C(Cl)(Cl)Cl)cc1F` (centres undefined), 10.7% (inactive); as for `O=C(NCc1ccco1)C(c1ccncc1)N(C(=O)Cn1nnc2ccccc21)c1ccccc1` (centres undefined), -1.7% (inactive). Regarding `O=C(Nc1cccc(Cl)c1)c1cncn1-c1ccc(F)cc1`, the max response was 6.32% (inactive).

`COc1ccccc1N1CCN(C(=O)c2c(-c3c(Cl)cccc3Cl)noc2C)CC1`: the max response was -1.33% (inactive). In the case of `O=C(OCc1nnc(-c2ccccc2)o1)c1ccc2c(c1)C(=O)N(CCc1ccccc1)C2=O` it was -1.64% (inactive); in that of `O=C(COc1cc(Cl)c(Cl)cc1Cl)NC(=O)NC1CCCC1`, -3.88% (inactive). `CCn1c(Cc2cccs2)nnc1SCC(=O)c1ccc(C)cc1`: the max response is 35.4% (active). As for `COc1ccc(-c2nnc(NC(=O)CS(=O)(=O)c3ccc(Cl)cc3)o2)c(OC)c1`, the figure is 13.7% (inactive); as for `O=C(N/N=C/c1c[nH]c2ccccc12)c1cc2ccccc2o1`, 22.4% (active). As for `CC(C)n1c(=O)c(C=Nc2ccc(Br)cc2)c(O)n(Cc2ccco2)c1=O`, the max response was -2.65% (inactive).

Consider `C/C(=N\NC(=S)NCc1ccccc1)C1CCCCC1`, for which the max response is -2.61% (inactive).

For the molecule `CC(=O)NCCc1ccc(S(=O)(=O)Nc2ccc(C)c(S(=O)(=O)N3CCOCC3)c2)cc1`, the max response was -9.24% (inactive).

For the molecule `O=C(CCC(=O)N1CCCC1)Nc1ccc([N+](=O)[O-])cc1`, the max response is -2.89% (inactive). In the case of `CC(=O)Cc1nsc(NC(=O)c2csc3c2CCCC3)n1` it was 16.6% (active); in that of `Cc1ccc2[nH]c(=O)c(CN(CC3COCCO3)C(=O)Nc3ccccc3C)cc2c1` (centres undefined), -2.55% (inactive).

Turning to `COc1cccc(OCC(=O)Nc2ccccc2C(N)=O)c1`, the max response is 34.1% (active). Take `COc1ccc(Nc2cc(=O)oc3ccccc23)cc1`: the max response was -1.7% (inactive). As for `O=C(c1ccc(F)cc1)N1CCCC(C(=O)N2CCCCC2)C1` (centres undefined), the figure is -3.54% (inactive); as for `O=C(Nc1nnc(C2CC2)s1)c1cc(Cl)sc1Cl`, 12.2% (active); as for `Cc1nn(CC(=O)N/N=C/c2ccc(F)cc2)c(C)c1[N+](=O)[O-]`, -2.9% (inactive). In the case of `OCC1(Cc2ccccc2)CCN(Cc2cc3ccccc3o2)CC1` it was 1.07% (inactive). Turning to `O=C(Cn1cnc2c(cnn2-c2ccccc2)c1=O)NCc1ccccc1`, the max response was 20.7% (active). As for `Cc1ccc2c(c1)N(CC(=O)NCC1CCCO1)C(=O)CO2` (centres undefined), the figure is -1.04% (inactive).

With `CCCCN(CCCC)CCNC(=O)CN1C(=O)COc2ccc(S(=O)(=O)N3CCOCC3)cc21`, the max response was -2.14% (inactive). In the case of `CCN(CC(=O)Nc1ccc(C)c(S(=O)(=O)N(C)C)c1)Cc1ccccc1` it was 10.7% (inactive); in that of `COc1ccc(S(=O)(=O)N2CCC(C(=O)N3CCCC3)CC2)cc1C`, -13.9% (inactive); in that of `COc1cccc(NC(=O)CN(C)C(=O)Cc2ccc(Cl)cc2Cl)c1`, -1.79% (inactive).

Turning to `COc1ccc(/C=C/C(=O)Nc2cccnc2)cc1OC`, the max response was 19.5% (active). Consider `CNC(=O)COC(=O)c1cc(-c2ccc(OC)cc2)nc2ccccc12`, for which the max response is 10.9% (inactive). As for `CCOc1cc(NC(=S)NCCCOC)c(OCC)cc1NC(=O)c1ccco1`, the figure is 2.79% (inactive); as for `Cc1cccc(NC(=O)c2sc(-c3ccccc3)nc2-c2ccc([N+](=O)[O-])cc2)c1`, -2.46% (inactive); as for `CCCCn1c(N)c(N(CC)C(=O)c2ccccc2C(F)(F)F)c(=O)[nH]c1=O`, -3.22% (inactive). As for `Cc1c(NC(=O)Nc2ccccc2)cccc1[N+](=O)[O-]`, the max response is -0.54% (inactive).

On to `COc1cc(SC)ccc1C(=O)N(Cc1ccccc1)c1ccccc1`, for which the max response was -0.326% (inactive). As for `COc1ccc(-c2noc(-c3ccc(C)cc3)n2)cc1`, the figure is 39.5% (active); as for `CS(=O)(=O)N1CCN(C(=O)CSc2ccccc2)CC1`, -1.13% (inactive).

For `CCC(C)NC(=O)CCCc1ccccc1` (centres undefined), the max response was 27.2% (active). As for `CCCN(CCC)S(=O)(=O)c1ccc(C(=O)N2CC3CCC(CC3)C2)cc1`, the figure is -1.36% (inactive).

On to `O=C(CCCC(=O)N1CCN(c2cccc(Cl)c2)CC1)c1ccccc1`, for which the max response was 19.7% (active). As for `COc1ccc(F)c(-c2nc(CN3CCC(c4ccccc4)CC3)c(C)o2)c1`, the figure is -1.94% (inactive). In the case of `COC(=O)c1sccc1NC(=O)CCC1CCCC1` it was 11% (inactive); in that of `COc1ccc(/C=C2\SC(=S)N(CCC(=O)Nc3ccccn3)C2=O)cc1OC`, -7.17% (inactive); in that of `COc1ccc(CCNC(=O)C(=O)NCC2OCCN2S(=O)(=O)c2ccc(F)cc2)cc1OC` (centres undefined), 1.66% (inactive). With `CC(=O)N1CCN(CC(c2ccccc2)c2ccccc2)CC1`, the max response was -2.13% (inactive). As to `O=C1OCCN1C(=O)[C@H]1[C@H](c2ccc(F)cc2)C(c2ccccc2)=NN1c1ccc(Br)cc1`, the max response is 5.32% (inactive). In the case of `CC1(C)c2[nH]c3ccccc3c2C[C@H]2C(=O)N(N)CC(=O)N21` it was -5.11% (inactive); in that of `COc1ccccc1NC(=O)C1=C(C)NC(=O)NC1c1ccc(C)s1` (centres undefined), -3.68% (inactive). As for `Cc1ccc(C)c(C(=O)N2CCC(n3nccc3NC(=O)C3CC3)CC2)c1`, the figure is -2.23% (inactive); as for `COc1ccc2c(c1OC)C(=O)N(c1ccc(O)cc1)C2`, 18.3% (active); as for `CCOCCOC(=O)C1=C(C)NC(=O)NC1c1ccc2c(c1)OCO2` (centres undefined), -1.93% (inactive). As for `Cc1cc(Cl)c2oc(C(=O)N3CCC(O)(c4ccccc4)CC3)c(C)c2c1`, the max response is 4.04% (inactive).

Regarding `COC(=O)c1cc(NC(=O)c2ccco2)ccc1N1CCOCC1`, the max response is -1.96% (inactive). In the case of `O=C1CCN(CCc2ccccc2)CCN1CCOc1ccccc1` it was 10.9% (active); in that of `COCCOC(=O)c1sc(=S)n(CCOC)c1N`, -1.77% (inactive); in that of `C/C(=N\N)c1c(-c2ccccc2)c2cc(Br)ccc2[nH]c1=O`, 1% (inactive). For the molecule `NS(=O)(=O)c1ccc(CCNC(=O)CNC(=O)Cc2ccccc2)cc1`, the max response is 4.6% (inactive). As for `CCCOc1cccc(C(=O)Nc2ccccc2C(=O)N2CCN(C)CC2)c1`, the figure is -0.829% (inactive); as for `C/C(=N\Nc1ccc([N+](=O)[O-])cc1)c1ccc(-n2nncc2C(C)(C)C)cc1`, -3.73% (inactive); as for `CCOc1ccc(NC(=O)c2ccc(CSc3nnnn3C)cc2)cc1`, 20.2% (active).

For the molecule `COc1cc(C(=O)N2C(=O)c3cccc(N)c3C2=O)cc(OC)c1OC`, the max response was 2.15% (inactive). On to `CCOc1ccc(NC(=O)CN(C)CC(=O)Nc2cccc(Cl)c2C)cc1OCC`, for which the max response was -1.94% (inactive). For the molecule `COC(=O)Cc1csc(/N=C/c2c(O)n(-c3cccc(C(F)(F)F)c3)c(=O)c3ccccc23)n1`, the max response is -0.585% (inactive). In the case of `COc1ccc(C(=O)N2CCCC(C(=O)c3ccccc3OC)C2)cc1OC` (centres undefined) it was 9.55% (inactive); in that of `Cc1cc([N+](=O)[O-])ccc1NC(=O)C1CCCO1` (centres undefined), 3.91% (inactive). On to `Cc1ccccc1NCC(=O)N/N=C\c1ccc([N+](=O)[O-])s1`, for which the max response was 25.2% (inactive). In the case of `Cc1cccc(NC(=O)/C(=C\c2ccco2)NC(=O)c2ccccc2)c1` it was 11.3% (inactive). As for `CCN(c1ccccc1)S(=O)(=O)c1cc2c(cc1C)n(C)c(=O)c(=O)n2C`, the figure is 1.1% (inactive). In the case of `Fc1cccc(Cl)c1CSc1ccc(-c2ccco2)nn1` it was 39% (active); in that of `CC(C)N(Cc1nc(-c2ccc3c(c2)OCO3)no1)CC1CCC(=O)N1` (centres undefined), 1.08% (inactive). `COc1cc2c(cc1OC)C(C(=O)Nc1cc(C)c(OC)c(C)c1)CC(=O)N2` (centres undefined): the max response was -2.52% (inactive).
